Experimental findings from PubChem BioAssay (Tox21) are described below.

Records with an inconclusive call do not appear. A call without a number means that no potency is given here. Activity calls are given as the source filed them. Unless noted, the call rests on the fitted dose curve.

The first test is described as follows: p53 small molecule agonists, cell-based qHTS assay: qHTS cell viability counter screen (AID 1963581). Further: nearly all actives have a fitted effect of over 45% in size. Further: potency means the concentration at half of the fitted maximal effect. The settings on record: p53RE-bla HCT-116 viability, ATP luminescence, 16 h; series mostly up to 66 µM. The method in brief: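 Cells: HCT-116 with p53 response element-driven beta-lactamase. Treatment: 16 h, 37 C, compounds in DMSO. Read: CellTiter-Glo luminescence after 30 min RT.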
On to `CCCCCCCCP(=O)(O)O`, for which the Potency result is “inactive”.

As for `c1ccc2c(c1)CCNC2`, the Potency result is “inactive”. As to `C[C@]12Cc3nonc3C[C@@H]1CC[C@@H]1[C@@H]2CC[C@@]2(C)[C@H]1CC[C@]2(C)O`, the Potency result was “inactive”.

Regarding `Nc1cc(Cl)ccc1Cl`, the Potency entry is “inactive”. The same measure, in the same setting: as for `Clc1cccc(N2CCNCC2)c1`, the entry is “inactive”; as for `N#Cc1c(Cl)cccc1Cl`, “inactive”. In the case of `COc1ccc(CN2CCNCC2)c(OC)c1OC`, the Potency result was “inactive”.

With `CC(Cc1ccccc1)N(C)Cc1ccco1` (stereo not drawn), the Potency entry was “inactive”. In the case of `ClCC(Cl)Cl`, the Potency entry is “inactive”.

On to `CC[C@@H](CO)NC(=O)[C@@H]1C=C2c3cccc4c3c(cn4C)C[C@H]2N(C)C1`, for which the Potency entry was “inactive”.

On to `CC1NCCOC1c1ccccc1` (stereo not drawn), for which the Potency result was “inactive”.

Consider `O=C(Cc1ccccc1)OCCc1ccccc1`, for which the Potency entry is “inactive”. For the compound `O=C(Cl)c1ccc(Cl)cc1`, the Potency result was “inactive”. Same read-out and setting: as for `COc1ccc(C(=O)N2CCCC2=O)cc1`, the entry is “inactive”. As for `ClCCCN1CCN(c2cccc(Cl)c2)CC1`, the Potency entry is “inactive”. Consider `C=CCC1([C@H](C)CCC)C(=O)NC(=O)NC1=O`, for which the Potency result is “inactive”.

Consider `ClC(Cl)=C(Cl)Cl`, for which the Potency result was “inactive”.

Take `CCN(C(C)=O)c1cccc(-c2ccnc3c(C#N)cnn23)c1`: the Potency entry was “inactive”. Turning to `CCCN1CCC[C@@H]2Cc3[nH]ncc3C[C@H]21`, the Potency result is “inactive”. On the same count and under the same terms, as for `CC#Cc1cc(C)nc(Nc2ccccc2)n1`, the entry is “inactive”. `BrCCCCBr`: the Potency result is “inactive”. Turning to `O=c1[nH]oc2c1CCNC2`, the Potency entry was “inactive”. In the case of `O=C1OC(CCN2CCCCC2)OC1(c1ccccc1)c1ccccc1` (stereo not drawn), the Potency result is “inactive”. In the case of `N[C@@H](Cc1ccc(Oc2cc(I)c(O)c(I)c2)c(I)c1)C(=O)O`, the Potency entry was “inactive”. For the compound `O=S1(=O)OC(c2cc(Br)c(O)c(Br)c2)(c2cc(Br)c(O)c(Br)c2)c2ccccc21`, the Potency was 18.7 µM (active). Take `[Cl][Sn]([Cl])([Cl])[Cl]`: the Potency result was “inactive”. On to `O=[N+]([O-])c1ccc(CCl)cc1`, for which the Potency entry is “inactive”.

For `O=C(CCCN1CCC(n2c(=O)[nH]c3ccccc32)CC1)c1ccc(F)cc1`, the Potency entry is “inactive”. Regarding `COc1cc(CC#N)cc(OC)c1OC`, the Potency result is “inactive”. In the case of `CC(C)NCC(O)c1ccc([N+](=O)[O-])cc1` (stereo not drawn), the Potency entry is “inactive”. As for `CC(C(O)c1ccccc1)N(C)C/C=C/c1ccccc1` (stereo not drawn), the Potency result is “inactive”. Take `CC[C@@H](CO)NC(=O)[C@@H]1C=C2c3cccc4[nH]cc(c34)C[C@H]2N(C)C1`: the Potency result is “inactive”.

On to `CC(Cl)(Cl)Cl`, for which the Potency entry was “inactive”. Consider `CCOC(=O)CC(=O)CCl`, for which the Potency entry is “inactive”.

Regarding `CNC(C)Cc1ccccc1OC` (stereo not drawn), the Potency result is “inactive”.

`CC(C)NCC(O)c1ccccc1Cl` (stereo not drawn): the Potency entry was “inactive”. Consider `CCN(CC)CCOC(=O)C(C)(c1ccccc1)c1ccccc1`, for which the Potency entry was “inactive”. On to `ClCc1cccc(Cl)c1`, for which the Potency result is “inactive”. With `CC1=C2C[C@H]3[C@@H](CC=C4C[C@@H](O)CC[C@@]43C)[C@@H]2CC[C@]12O[C@@H]1C[C@H](C)CN[C@H]1[C@H]2C`, the Potency entry was “inactive”. For the compound `CC(C)[C@H](C(=O)OC(C#N)c1cccc(Oc2ccccc2)c1)c1ccc(OC(F)F)cc1` (stereo partly drawn), the Potency entry was “inactive”.

Another test can be described thus: p53 small molecule agonists, cell-based qHTS assay (AID 1963582; active means well fitted activation curve with a large enough effect in the signal ratio in the repeat runs, not every such curve was filed as active; the % refers to the signal ratio). The settings on record: HCT-116 p53RE-bla reporter, beta-lactamase FRET ratio, 16 h; series mostly up to 66 µM. The method in brief: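 Quantitative HTS in p53RE-bla cells: after a 5 h settling period, compounds delivered in DMSO were left on cells for 16 h at 37 C, and reporter induction was measured as fluorescence following 2 h substrate loading.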
A general note: qHTS replaces the single test concentration by a dilution series.
With `c1ccc2c(c1)CCNC2`, the Potency result was “inactive”.

For the compound `C[C@]12Cc3nonc3C[C@@H]1CC[C@@H]1[C@@H]2CC[C@@]2(C)[C@H]1CC[C@]2(C)O`, the Potency entry is “inactive”.

In the case of `Nc1cc(Cl)ccc1Cl`, the Potency result was “inactive”. As for `Clc1cccc(N2CCNCC2)c1`, the Potency result is “inactive”. As to `N#Cc1c(Cl)cccc1Cl`, the Potency entry is “inactive”. Turning to `COc1ccc(CN2CCNCC2)c(OC)c1OC`, the Potency result is “inactive”. On the same count and under the same terms, under `CC(Cc1ccccc1)N(C)Cc1ccco1` (stereo not drawn) stands “inactive”; under `ClCC(Cl)Cl`, “inactive”; under `CC[C@@H](CO)NC(=O)[C@@H]1C=C2c3cccc4c3c(cn4C)C[C@H]2N(C)C1`, “inactive”.

Consider `CC1NCCOC1c1ccccc1` (stereo not drawn), for which the Potency entry was “inactive”. For the compound `O=C(Cc1ccccc1)OCCc1ccccc1`, the Potency result is “inactive”. Take `COc1ccc(C(=O)N2CCCC2=O)cc1`: the Potency result is “inactive”. Consider `ClCCCN1CCN(c2cccc(Cl)c2)CC1`, for which the Potency entry is “inactive”. Same read-out and setting: under `C=CCC1([C@H](C)CCC)C(=O)NC(=O)NC1=O` stands “inactive”; under `ClC(Cl)=C(Cl)Cl`, “inactive”.

On to `CCN(C(C)=O)c1cccc(-c2ccnc3c(C#N)cnn23)c1`, for which the Potency result is “inactive”. Take `CCCN1CCC[C@@H]2Cc3[nH]ncc3C[C@H]21`: the Potency result is “inactive”. Turning to `CC#Cc1cc(C)nc(Nc2ccccc2)n1`, the Potency result is “inactive”. The same measure, in the same setting: as for `BrCCCCBr`, the entry is “inactive”; as for `O=C1OC(CCN2CCCCC2)OC1(c1ccccc1)c1ccccc1` (stereo not drawn), “inactive”; as for `N[C@@H](Cc1ccc(Oc2cc(I)c(O)c(I)c2)c(I)c1)C(=O)O`, “inactive”.

Take `O=[N+]([O-])c1ccc(CCl)cc1`: the Potency entry is “inactive”. With `O=C(CCCN1CCC(n2c(=O)[nH]c3ccccc32)CC1)c1ccc(F)cc1`, the Potency result is “inactive”. Turning to `COc1cc(CC#N)cc(OC)c1OC`, the Potency result was “inactive”. On the same count and under the same terms, as for `CC(C)NCC(O)c1ccc([N+](=O)[O-])cc1` (stereo not drawn), the entry is “inactive”; as for `CC(C(O)c1ccccc1)N(C)C/C=C/c1ccccc1` (stereo not drawn), “inactive”. As for `CC[C@@H](CO)NC(=O)[C@@H]1C=C2c3cccc4[nH]cc(c34)C[C@H]2N(C)C1`, the Potency result was “inactive”. For `CC(Cl)(Cl)Cl`, the Potency entry was “inactive”.

In the case of `CNC(C)Cc1ccccc1OC` (stereo not drawn), the Potency result is “inactive”. On to `CC(C)NCC(O)c1ccccc1Cl` (stereo not drawn), for which the Potency entry was “inactive”. In the case of `CCN(CC)CCOC(=O)C(C)(c1ccccc1)c1ccccc1`, the Potency entry was “inactive”. For the compound `ClCc1cccc(Cl)c1`, the Potency entry is “inactive”.

For `CC1=C2C[C@H]3[C@@H](CC=C4C[C@@H](O)CC[C@@]43C)[C@@H]2CC[C@]12O[C@@H]1C[C@H](C)CN[C@H]1[C@H]2C`, the Potency entry was “inactive”.
